In the supplement of paper PMC7156485 one finds H1.0 immunofluorescence intensity data, which are given here for 40 molecules.

SMILES strings stand for the structures.
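Note: TDF is a line of transformed human dermal fibroblasts of mesenchymal origin.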

In the assay the test system is HCC1569. In words: H1.0 immunofluorescence intensity relative to DMSO (% of DMSO); higher = stronger H1.0 induction, active = 140 or more. As to conditions: concentration: 10 µM; 24 h. The gist of the method: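 After 24 h at 37 °C with compounds at 10 µM, in triplicate, HCC1569 and TDF cells were fixed with 3.7% formaldehyde. Immunostaining used a rabbit anti-H1.0 antibody and an AlexaFluor 647 secondary, with DAPI, and six fields per well were imaged at ×10. H1.0 nuclear intensity or cell number is presented as percent of the plate control, from the median of replicates, with HCC1569 values smoothed for positional effects.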
With `Cl.NCCNC(=O)c1ncsc1-c1cccc(F)c1` [Ro 41-1049 hydrochloride], the H1.0 immunofluorescence intensity is 104 (inactive).

Turning to `CCn1nc(C(=O)O)c(=O)c2cc3c(cc21)OCO3` [Cinoxacin], the H1.0 immunofluorescence intensity was 97.5 (inactive).

In the case of `CCOC(=O)CCNc1cc(N2CCc3ccccc3CC2)nc(-c2ccccn2)n1`, the H1.0 immunofluorescence intensity is 113 (inactive). In the case of `CCCCCC=CCC=CCC=CCCCCCCC(=O)O` [8(Z), 11(Z), 14(Z)-Eicosatrienoic Acid], the H1.0 immunofluorescence intensity is 98.7 (inactive). Turning to `CCn1cc(C(=O)O)c(=O)c2cc(F)c(N3CCNC(C)C3)c(F)c21.Cl` (stereo not given) [Lomefloxacin hydrochloride], the H1.0 immunofluorescence intensity was 92.9 (inactive). Consider `CCCCCC=CCC=CC=CC=CC(SCC(NC(C)=O)C(=O)O)C(O)CCCC(=O)O` (stereo not given) [N-Acetyl-leukotriene E4], for which the H1.0 immunofluorescence intensity was 100 (inactive). In the case of `CCCn1c(=O)c2[nH]c(-c3ccc(OCC(=O)NCCN)cc3)nc2n(CCC)c1=O` [Xanthine amine congener] it was 110 (inactive); in that of `CCCCCC=CCC=CCC=CC=CC(O)CCCC(=O)O` (stereo not given), 105 (inactive). In the case of `CCSC(N)=Nc1ccc(C(F)(F)F)cc1.Cl` [TFPI hydrochloride] it was 132 (inactive); in that of `CN(C)C(=O)Nc1cccc(-c2ccc(N(C)C)cc2)c1` [3-(4'-(dimethylamino)-[1,1'-biphenyl]-3-yl)-1,1-dimethylurea], 87.2 (inactive); in that of `Cl.OCC1NCC(O)C(O)C1O` (stereo not given) [1-Deoxynojirimycin hydrochloride], 91.8 (inactive).

For the molecule `CCCCCCCCCC(=O)O` [Decanoic acid], the H1.0 immunofluorescence intensity was 103 (inactive). As for `Nc1ccc(CCNc2ncnc3c2ncn3C2OC(CO)C(O)C2O)cc1` (stereo not given) [N6-2-(4-Aminophenyl)ethyladenosine], the H1.0 immunofluorescence intensity was 94 (inactive).

Take `C[N+]1(C)C2CC(OC(=O)C(O)(c3cccs3)c3cccs3)CC1C1OC12.[Br-]` (stereo not given) [Tiotropium Bromide]: the H1.0 immunofluorescence intensity is 114 (inactive). The figure for `Cc1cc2cc3c(C)cc(=O)oc3c(C)c2o1` [4,5',8-Trimethylpsoralen] is 87.5 (inactive).

`CC1=C(C)C(=O)C(C(CCCCCC(=O)O)c2ccccc2)=C(C)C1=O` (stereo not given) [Seratrodast]: the H1.0 immunofluorescence intensity is 82.5 (inactive). Consider `CC1=c2[nH]c3c(c2CCN1)C=CC(=O)C=3.Cl.O.O`, for which the H1.0 immunofluorescence intensity is 144 (active). For `CCc1nn(CCCN2CCN(c3cccc(Cl)c3)CC2)c(=O)n1CCOc1ccccc1`, the H1.0 immunofluorescence intensity was 122 (inactive). For the molecule `COc1cc2nc(N(C)CCCNC(=O)C3CCCO3)nc(N)c2cc1OC` (stereo not given) [Alfuzosin], the H1.0 immunofluorescence intensity is 102 (inactive).

With `CN1CCN(C2=Nc3cc(F)ccc3Cc3ccccc32)CC1` [Fluperlapine], the H1.0 immunofluorescence intensity is 118 (inactive). For the molecule `CC(OC1OCCN(Cc2nc(=O)[nH][nH]2)C1c1ccc(F)cc1)c1cc(C(F)(F)F)cc(C(F)(F)F)c1` (stereo not given) [Aprepitant], the H1.0 immunofluorescence intensity was 107 (inactive).

For the molecule `OCC1OC(Oc2ccc(O)cc2)C(O)C(O)C1O` (stereo not given) [Arbutin], the H1.0 immunofluorescence intensity was 92.1 (inactive).

For the molecule `CC(Cc1ccccc1)(NC(=O)CN)c1ccccc1.Cl` (stereo not given), the H1.0 immunofluorescence intensity was 91.3 (inactive). With `CN(Cc1cc(Br)cc(Br)c1N)C1CCCCC1` [Bromhexine], the H1.0 immunofluorescence intensity was 123 (inactive). With `CC(C)NCC(O)c1ccc(O)c(O)c1.Cl` (racemic), the H1.0 immunofluorescence intensity is 99 (inactive). On to `COc1cc2c(cc1OC)-c1cc3ccc(OC)c(OC)c3c[n+]1CC2.[Cl-]` [Palmatine chloride], for which the H1.0 immunofluorescence intensity was 88.6 (inactive). `COc1cccc2c1C(=O)c1c(O)c3c(c(O)c1C2=O)CC(O)(C(C)=O)CC3OC1CC(N)C(O)C(C)O1` (stereo not given) [Daunorubicin]: the H1.0 immunofluorescence intensity was 1730 (active).

As to `CCCCCN(C)CCC(O)(P(=O)(O)O)P(=O)(O)O` [Ibandronate], the H1.0 immunofluorescence intensity was 97.2 (inactive). In the case of `CCCCCCCCCCCCC(O)C(=O)O` (stereo not given) [2-Hydroxymyristic acid] it was 102 (inactive). `COc1ccc(-c2cc(=O)c3c(OC)c(OC)c(OC)cc3o2)cc1OC` [Sinensetine]: the H1.0 immunofluorescence intensity was 93.6 (inactive). As to `COc1cc2c(cc1OC)-c1cc(=Nc3c(C)cc(C)cc3C)n(C)c(=O)n1CC2.Cl` [Trequinsin.HCl], the H1.0 immunofluorescence intensity was 118 (inactive). Take `O=C1Nc2ccccc2C1=C1Nc2ccccc2C1=O` [Indirubin]: the H1.0 immunofluorescence intensity was 102 (inactive).

As for `CC[N+](CC)(CC)CC(=O)Nc1c(C)cccc1C.[Br-]` [Lidocaine N-ethyl bromide quaternary salt], the H1.0 immunofluorescence intensity is 94.3 (inactive). In the case of `O=C(NOCC1CC1)c1ccc(F)c(F)c1Nc1ccc(I)cc1Cl`, the H1.0 immunofluorescence intensity was 116 (inactive).

Turning to `CC(C)Cc1ccc(C(C)C(=O)NO)cc1` (stereo not given) [Ibuproxam], the H1.0 immunofluorescence intensity was 95.2 (inactive).

Consider `C#C[C@@]1(OC(C)=O)CC[C@H]2[C@@H]3CCC4=CC(=O)CC[C@@H]4[C@H]3CC[C@@]21C` [(17beta)-17-ethynyl-3-oxoestr-4-en-17-yl acetate], for which the H1.0 immunofluorescence intensity is 121 (inactive). The figure for `CC(C)NCC(O)COc1cccc2[nH]ccc12` (stereo not drawn) [S(-)-Pindolol] is 98.4 (inactive). `O=C(O)C=CC(=O)O.c1cnc(N2CCN(Cc3ccc4c(c3)OCO4)CC2)nc1` [Piribedil maleate]: the H1.0 immunofluorescence intensity was 79.7 (inactive). Regarding `CCC1(O)CC2CN(CCc3c([nH]c4ccccc34)C(C(=O)OC)(c3cc4c(cc3OC)N(C=O)C3C(O)(C(=O)OC)C(OC(C)=O)C5(CC)C=CCN6CCC43C65)C2)C1.O=S(=O)(O)O` (stereo not given) [Vincristine sulfate], the H1.0 immunofluorescence intensity is 151 (active).

For `CCN1CCCC1CNC(=O)c1c(OC)ccc(I)c1O` (stereo not given), the H1.0 immunofluorescence intensity was 88.1 (inactive).
